Results reported in PubChem BioAssay (EPA / NIEHS).
The source made the active and inactive calls. Rule for the calls: active = hit-call score of the fitted dose curve at least 0.9, where 1 is the maximum; inactive = score below 0.9.

Read-out: MicroRNA 122 (MIR122), gene 406906
Assay: LTEA_HepaRG_MIR122: Life Technologies and Expression Analysis (LTEA) Assay for MicroRNA 122 (MIR122) using HepaRG (AID 2283516)
Settings: mRNA level, 48 h; actives raise or lower the signal
Protocol: LTEA_HepaRG is a cell based, multiplexed-readout assay that uses HepaRG, a human liver cell line, with measurements taken at 48 hours after chemical dosing on a 96-well plate.LTEA_HepaRG_MIR122 is one of 102 assay component(s) measured in the LTEA HepaRG cell culture assay. It is a marker of MicroRNA.Data from the assay component LTEA_HepaRG_MIR122 was analyzed into 1 endpoint. This assay endpoint, LTEA_HepaRG_MIR122, was analyzed with bidirectional fitting relative to DMSO as the negative control and baseline of activity. Using a type of inducible reporter, measures of mRNA induction for gain or loss-of-signal activity can be used to understand regulation of transcription factor activity. To generalize the intended target to other relatable targets, this assay endpoint is annotated to the microrna intended target family, where the subfamily is post-transcriptional regulation.
A total of 1060 chemcials from the ToxCast library were tested in eight-point concentration-response experiments. Cell culture and cytotoxicity assays were conducted at Thermo Fisher Scientific's Custom Services facility (Madison, WI). A single lot of human HepaRG cells (Thermo Fisher Scientific, Frederick, MD) was used for the cell culture experiments. 96-well format collagen type I coated plates of human HepaRG cells were prepared using established methods. Briefly, cryopreserved HepaRG cells were thawed, plated at a density of approximately 100,000 cells/well in HepaRG Thaw, Plate, and General Purpose media (HPRG770, Thermo Fisher Scientific), and incubated for 48 hours. 0.5% DMSO was selected as vehicle control to balance the requisite need of DMSO in HepaRG cultures to maintain differentiation (for example, baseline metabolism, proportions of hepatocytes vs. cholangiocytes), while enabling further hepatic receptor pathway activation (for example, PXR and CAR) in response to chemical exposure. 48 hours after plating, the culture medium was replaced with HepaRG Serum-Free Incudtion Media. Cells were exposed to each test chemical in duplicate and maintained in CO2 incubators for another 48 hours. Chemical plates were thawed to room temperature and 200x concentrations of treatment groups were prepared. 8-point conentration-reponse curves were made with the highest exposure at 100 uM, followed by half-log dilutions, all in 0.5% DMSO. Each test plate contained variouse controls, induction positive controls (1mM phenobarbital), cytotoxicity positive controls ([…] aflatoxin B1), vehicle controls (0.5% DMSO), and total lysis controls (0.5% DMSO). Cell morphology images were taken using an Essen IncuCyte FLR automated microscope, with six 96-well plates imaged in about 24 minutes. Images were captured and exported and JPEG files. Spent culture media was transfered to black-well plates for the LDH assay, and remaining media was sorted at -80 C for later use. Cells were treated with RLT buffer and frozen until shipped for gene expression analysis. Total RNA was isolated from the cell suspension in 75 uL of Buffer RLT (Qiagen, Germantown, MD 20874) by Quintiles/Expression Analysis (Durham, NC) using a custom isolation procedure. Total RNA from each plate well was transferred to a preamplification plate. Fluidigm's 96.96 Dynamic ArrayTM (Fluidigm, Amsterdam, the Netherlands) technology was used for gene expression analyses by quantitative reverse transcription polymerase chain reaction (qRT-PCR, performed by Quintiles/Expression Analysis, Durham, NC)89. Standard TaqManTM Assays (Applied Biosystems/ThermoFisher Scientific, Foster City, CA) were used to assess the expression of 93 genes selected based on their selectivity and sensitivity to important hepatic receptors known to be modulated by environmental chemicals; importance in human hepatocyte functionality; and hepatotoxicity. […]

Row | Structure (SMILES) | AC50 | outcome
1 | c1ccc2c(c1)-c1cccc3c1c-2cc1ccccc13 | 19.6 µM (active) | –
2 | CC(C)CC(C)O (stereo not given) | – | inactive
3 | CCc1ccc(O)c(C(C)(C)C)c1 | – | inactive
4 | Cc1nccn1-c1ccc(Sc2cccc(C3(C(N)=O)CCOCC3)c2)cc1 | 15.1 µM (active) | –
5 | c1ccc(C(O[C@@H]2CCCN(CCc3ccc4c(c3)OCO4)C2)c2ccccc2)cc1 | 69.7 µM (active) | –
6 | CCCCCCCCCCCCCCCCOS(=O)(=O)O | – | inactive
7 | CCCCCCCCCCCCCCO | – | inactive
8 | CC(C)c1nnc2ccc(-c3ocnc3-c3cc(F)ccc3F)cn12 | 50 µM (active) | –
9 | Cc1ccc(S(=O)(=O)NC(=O)NN2CCCCCC2)cc1 | – | inactive
10 | NC(=O)NN=Cc1ccc([N+](=O)[O-])o1 | – | inactive
11 | O=C(O)[C@H](O)[C@@H](O)C(=O)O | – | inactive
12 | CCCCOC(=O)c1ccccc1 | – | inactive
13 | COc1cc2c(c(OC)c1OC)-c1ccc(OC)c(=O)cc1[C@@H](NC(C)=O)CC2 | 0.113 µM (active) | –
14 | Cc1nc(-c2ccccn2)ncc1C(=O)Nn1cc(C)c2cc(F)ccc21 | 50 µM (active) | –
15 | CCn1nc(C)c2c1C(=O)NCC(c1ccc(O)cc1)=N2 | – | inactive
16 | CCCCCOC(C)=O | – | inactive
17 | OC(Cn1cncn1)(Cn1cncn1)c1ccc(F)cc1F | – | inactive
18 | CCCCCCCCCC | – | inactive
19 | OCC(CO)(CO)CO | – | inactive
20 | CC(C)CCCCCCOC(=O)C1CCCCC1C(=O)OCCCCCCC(C)C (stereo not given) | – | inactive

Row | Structure (SMILES) | AC50 | outcome
21 | C[C@@H](Oc1ccc(CNC(=O)c2cccnc2Oc2ccc3c(c2)OCO3)c(F)c1)C(=O)O | – | inactive
22 | OC[C@H]1O[C@@](CO)(O[C@H]2O[C@H](CO)[C@@H](O)[C@H](O)[C@H]2O)[C@@H](O)[C@@H]1O | – | inactive
23 | O=C(O)c1cccc(C(=O)O)c1 | – | inactive
24 | CCCc1ccccc1 | – | inactive
25 | c1ccc2ncccc2c1 | – | inactive
26 | CCCC(CCC)C(=O)O | – | inactive
27 | O=c1[nH]cnc2c1ncn2[C@H]1CC[C@@H](CO)O1 | – | inactive
28 | O=S1(=O)CCCO1 | – | inactive
29 | Cn1c(=O)c2[nH]cnc2n(C)c1=O | – | inactive
30 | COS(C)(=O)=O | – | inactive
31 | Nc1ccn([C@@H]2O[C@H](CO)[C@@H](O)[C@@H]2O)c(=O)n1 | – | inactive
32 | CCOC(N)=O | – | inactive
33 | OC[C@H]1O[C@@H]2O[C@H]3[C@H](O)[C@@H](O)[C@@H](O[C@H]4[C@H](O)[C@@H](O)[C@@H](O[C@H]5[C@H](O)[C@@H](O)[C@@H](O[C@H]6[C@H](O)[C@@H](O)[C@@H](O[C@H]7[C@H](O)[C@@H](O)[C@@H](O[C@H]1[C@H](O)[C@H]2O)O[C@@H]7CO)O[C@@H]6CO)O[C@@H]5CO)O[C@@H]4CO)O[C@@H]3CO | – | inactive
34 | NC(N)=O | – | inactive
35 | CCN(CC)C(=S)SSC(=S)N(CC)CC | – | inactive
36 | CCOc1ccc2[nH]cc(C(=O)NCc3ccccc3)c(=O)c2n1 | – | inactive
37 | O=C(O)c1cccc(C[C@@H]2COc3ccc(OCc4nc5cc(F)ccc5s4)cc3[C@@H]2O)c1 | – | inactive
38 | Cn1cc[nH]c1=S | – | inactive
39 | COc1cc(C(C)C)c2c(c1)S(=O)(=O)N(COc1cc(=O)n3cccc(OCCN4CCCCC4)c3n1)C2=O | 23.4 µM (active) | –
40 | NC(=O)N(O)[C@@H]1COc2cc(OCc3ccccc3)ccc21 | – | inactive
